Assay outcomes deposited in PubChem BioAssay by several laboratories.
Rows were chosen to be rich in hits. Some 4% of all compounds tested hit in one or more screens of this group.
Gli-Sufu antag = Gli-Sufu pathway antagonists, primary screen, luciferase luminescence, Sufu-KO-LIGHT cells, uHTS. 0.74% of 340,000 active. Sufu-KO-LIGHT fibroblasts, Gli luciferase reporter luminescence. inhibition, % at 5 µM;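 active means inhibition above about 55%, limit read from the data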
Beta apoptosis = inhibitors of cytokine-induced beta cell apoptosis, primary screen, luminescence; INS-1E cytokine-induced death, ATP luminescence, 48 h; percent of positive-control rescue, neutral wells zero; 0.8% of 300,000 active; protection from apoptosis, % (no concentration beside the values);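 active means Every replicate reaches about 75%, or at least half do and their mean reaches it too, limit read from the data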;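 further: higher means more ATP so stronger rescue from cytokine killing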
Mdm2 MdmX PPI = inhibitors of human Mdm2-MdmX association, primary screen, cell-based, luminescence, split luciferase, SaOS-2, uHTS. SaOS-2 split-luciferase Mdm2/MdmX complementation. inhibition, % at 8 µM. Protein Mdm4 (Homo sapiens) + E3 ubiquitin-protein ligase Mdm2 (Homo sapiens), …. 3% of 330,000 active. AID 485346, 2010;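 active means inhibition of at least 50% at 8 µM in the primary screen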
Jurkat NFkB inh = inhibitors of induced NF-kB luciferase reporter, primary screen, TCR NF-kB activation inhibitor project, cell-based, luminescence, uHTS. inhibition, % at 4 µM. Jurkat, PMA/ionomycin-induced NF-kB luciferase reporter. 0.53% of 330,000 active; in the data active means inhibition above about 50%
697 NFkB inh = inhibitors of PMA/ionomycin-induced NF-kB reporter, 697 cells, primary screen, B-cell NF-kB inhibitor project, cell-based, luminescence, uHTS. 697 B-cell NF-kB luciferase reporter, 16 h. AID 435022, 2010. 0.33% of 330,000 active. inhibition, % at 4 µM; in the data active means inhibition above about 35%
Mdm2 MdmX conf = Mdm2-MdmX complex disruptors, retested hits, confirmation, luminescence, single concentration. shares compounds with Mdm2 MdmX PPI. inhibition, % at 8 µM. Mdm2-MdmX binding, luminescent assay. AID 489028, 2010. 55% of 10,000 active; in the data active means inhibition above about 40%
FLuc counter = full-length luciferase signal inhibition, confirmation, counter-screen for Mdm2/MdmX interaction inhibitor project, cell-based, single concentration, SaOS-2. shares compounds with Mdm2 MdmX PPI. SaOS-2 full-length luciferase counterscreen, luminescence. inhibition, % at 8 µM. 77% of 6,200 active. AID 504607, 2011;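 active means mean inhibition at 8 µM reaching about 37%, which flags the compound as non-specific, limit read from the data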;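 further: p53-null SaOS-2 cells with luciferase driven by a doxycycline-inducible promoter; compound on cells about two nights before reading with doxycycline added after day one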
Numbers stand for hits; 0 = inactive; - = not tested or not shown.

SMILES	Gli-Sufu antag	Beta apoptosis	Mdm2 MdmX PPI	Jurkat NFkB inh	697 NFkB inh	Mdm2 MdmX conf	FLuc counter
C=CCn1c(O)c(C2=c3ccccc3=NC2=O)c2ccccc21	0	0	0	0	0	-	-
COc1ccc2c(c1)-c1c(ssc1=S)C(C)(C)N2	0	0	92	0	0	87	55
O=C(/C=C/c1ccc2c(c1)OCO2)Nc1nc2ccc(F)cc2s1	0	0	73.1	0	0	0	-
C[C@]1(CC/C(=C/CO)CO)[C@H](CO)CC[C@@]23COC(=O)C2=CCC[C@@H]31	0	0	0	0	0	-	-
Nc1cc2ccncc2c2ccccc12	0	0	84	0	0	84	50
CN1CCN(c2nc(-c3ccc(C(C)(C)C)cc3)nc3ccccc23)CC1	0	0	50.3	0	0	48.0	172.8
O=C(CCS(=O)(=O)c1ccccc1)Nc1cccc(-c2nc3ccccc3s2)c1	0	0	0	0	0	-	-
O=C(c1c(F)cccc1F)N1CCC(n2nnc3cc(C(F)(F)F)ccc32)CC1	0	0	0	0	0	-	-
COc1ccc(N=Cc2c(O)c3ccccc3n2C(C)=O)cc1	0	0	0	0	0	-	-
CCc1ccccc1OCC(=O)Nc1nc(-c2cccnc2)cs1	0	0	66.9	0	0	68.7	0
COc1ccc(-c2cc(-c3c(O)c(OC)c4occc4c3OC)[nH]n2)cc1OC	0	0	60	0	0	0	93
CC(C)=CCc1cc2c(=O)c3c(O)c4c(cc3oc2c(O)c1O)OC(C)C4(C)C (centres undefined)	-	109.1	91.7	0	0	0	63.3
CC(C)CCc1noc(CN(C)CCC2CCOCC2)n1	0	0	0	0	0	-	-
CCN1CCN(c2cc(C)c3cc(NC(=S)N4CCN(c5ccc(F)cc5)CC4)ccc3n2)CC1	0	0	96	0	0	45	52
CCC1CCCCN1C(=O)Nc1cc(Cl)ccc1OC (centres undefined)	0	0	0	0	0	-	-
COc1cc2c(cc1NC(=O)CSc1nnnn1-c1ccccc1)oc1ccccc12	0	0	71	0	0	0	-
COc1ccc(Oc2ccc(/C=C/C(=O)c3ccc(O)cc3)cc2[N+](=O)[O-])cc1	0	0	98	0	0	0	-
COc1ccc(C(CNC(=O)c2oc3cc(C)c(Cl)cc3c2C)N2CCCCC2)cc1 (centres undefined)	0	0	82	0	0	0	-
CS(=O)(=O)c1ccc(C(=O)OCC(=O)NC(=O)C2COc3ccccc3O2)cc1[N+](=O)[O-] (centres undefined)	0	0	51	0	0	0	-
CCn1cc(C(=O)NCCC(C)C)c(=O)c2cc(F)c(N3CCN(C(=O)c4ccco4)CC3)cc21	0	0	54.5	0	0	41.6	63.2
Cc1[nH]c2ccc(C(=O)N3CCN(c4ccccc4Cl)CC3)cc2c1C	0	0	0	0	0	-	-
COc1cc2c(cc1OC)CN(C(=O)c1cccc(S(=O)(=O)N3CCc4ccccc43)c1)CC2	0	0	90	0	0	59	86
O=S(=O)(c1ccc(NC(=S)N/N=C/c2c3ccccc3cc3ccccc23)cc1)N1CCOCC1	0	0	58.2	0	0	0	-
COc1ccc(CCNC(=O)C(=O)NCC2OCCN2S(=O)(=O)c2ccc(Cl)cc2)cc1OC (centres undefined)	0	0	0	0	0	-	-
COCCOC1CCN(C(=O)c2cc(COc3ccc(-n4cncn4)cc3)on2)CC1	0	0	0	0	0	-	-
SMILES	Gli-Sufu antag	Beta apoptosis	Mdm2 MdmX PPI	Jurkat NFkB inh	697 NFkB inh	Mdm2 MdmX conf	FLuc counter
COCCCNCC#CCOc1ccc(OC)cc1	0	0	100	0	0	0	-
Cc1ccc(C)c(OCc2cc(C(=O)NC3CCN(Cc4ccccc4)CC3)no2)c1	0	0	53.4	0	0	0	-
CN(C)CCNc1ncnc2c1sc1nc(-c3ccccc3)c3c(c12)CCCC3	0	0	100.3	0	0	69.7	40.6
Oc1[nH]c2ccccc2c1N=Nc1ccccn1	0	-	-	-	-	-	-
COc1ccc(CN2C(=O)c3ccccc3C(/C=N\OCc3ccc(F)cc3)C2=O)cc1 (centres undefined)	0	0	0	0	0	-	-
CC(=O)c1ccc(NC(=O)CSc2nc(C3CC3)nc3ccccc23)cc1	0	0	64	0	0	0	-
COc1ccc(Nc2ncnc3ccccc23)c(OC)c1	0	0	0	0	0	-	-
CCn1c(C)[n+](Cc2ccccc2)c2ccc(Cl)cc21	0	0	0	0	0	-	-
COc1ccc(/C=N/Nc2nc(-c3cccnc3)nc3ccccc23)cc1OC	0	0	0	0	0	-	-
Cc1ccc(NC(=O)Nn2cnnc2)cc1Cl	0	0	0	0	0	-	-
CCOC(=O)C1=C(C)Nc2sc(C(=O)c3ccc(F)cc3)c(N)c2C1c1ccc(C(=O)OC)cc1 (centres undefined)	0	0	61	0	0	0	-
COc1ccc(Nc2nc(N3CCCC3)nc3ccccc23)c(OC)c1	0	0	54	0	0	0	-
CCOc1cc(CNS(=O)(=O)c2ccc3c(c2)CC(=O)N3C)cc(OCC)c1OCC	0	0	0	0	0	-	-
C=CCn1c(O)c(C2=c3ccccc3=NC2=O)s/c1=N/c1nccs1	0	0	79	0	0	0	-
Cc1ccccc1CN(c1ccc(C(=O)N2CCN(C)CC2)cc1)S(C)(=O)=O	0	0	0	0	0	-	-
O=C(NCCC1=CCCCC1)c1c(O)nc2ccccn2c1=O	0	0	0	0	0	-	-
N#Cc1ccc(-c2nc3ccc(Br)cc3c(=O)n2O)cc1	0	0	0	0	0	-	-
COc1ccccc1-c1nc(-c2ccc(Br)cc2)no1	0	0	0	0	0	-	-
Fc1ccc(Nc2nc(-c3ccncc3)nc3ccccc23)cc1F	0	0	82	0	0	81	64
Cc1ccc2c(c1)C(=O)C(=O)N2Cc1ccc(Cl)cc1	0	0	68	0	0	0	-
